Laboratory results taken from PMC7862700, “An all-to-all approach to the identification of sequence-specific readers for epigenetic DNA modifications on cytosine”.

Key:
Assay in all cases: DAPPL (digital affinity profiling via proximity ligation, sequencing); 10 mM Tris-HCl pH 7.5, 50 mM NaCl, 1 mM DTT, 4% glycerol, room temperature, 30 min; GST-TFs on glutathione beads, 16-mer random dsDNA library, 0.1% formaldehyde crosslink after washing; high values mean tight binding
FLI1 = target: T1, FLI1 (Homo sapiens, UniProt Q01543 1-452); details: protein: recombinant; tags: N-terminal GST; dsDNA, one strand shown
T1 sequence: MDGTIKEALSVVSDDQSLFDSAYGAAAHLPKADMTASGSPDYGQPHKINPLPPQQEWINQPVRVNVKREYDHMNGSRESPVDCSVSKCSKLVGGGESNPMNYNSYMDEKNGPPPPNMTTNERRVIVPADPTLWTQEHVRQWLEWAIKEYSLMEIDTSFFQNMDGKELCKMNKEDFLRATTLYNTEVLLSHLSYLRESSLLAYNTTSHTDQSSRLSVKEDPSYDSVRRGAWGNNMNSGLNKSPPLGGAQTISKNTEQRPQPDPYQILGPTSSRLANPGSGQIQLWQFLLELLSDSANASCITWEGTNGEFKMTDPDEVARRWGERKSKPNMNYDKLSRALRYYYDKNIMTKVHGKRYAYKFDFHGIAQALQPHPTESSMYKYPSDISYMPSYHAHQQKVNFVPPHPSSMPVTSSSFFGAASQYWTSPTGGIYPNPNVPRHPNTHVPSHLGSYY
In short: (§1)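 Human transcription factors carrying a GST fusion were produced in yeast, bound to glutathione beads, tagged with DNA barcodes and pooled together with a tag-only sample. Each pool was held with 200 nmole of a random double-stranded 16-mer DNA library in Tris/NaCl/DTT/glycerol buffer for 30 min at room temperature, then washed, crosslinked in 0.1% formaldehyde, proximity-ligated with BsaI/T4 ligase (1 h, 37 °C), PCR-amplified and sequenced on an Illumina NextSeq500. Binding signal is the read frequency of each hexamer for a given factor divided by its frequency in the tag-only sample.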

ELK1 = target: T2, ELK1 (Homo sapiens, UniProt P19419 1-428); details: protein: recombinant; tags: N-terminal GST; dsDNA, one strand shown
T2 sequence: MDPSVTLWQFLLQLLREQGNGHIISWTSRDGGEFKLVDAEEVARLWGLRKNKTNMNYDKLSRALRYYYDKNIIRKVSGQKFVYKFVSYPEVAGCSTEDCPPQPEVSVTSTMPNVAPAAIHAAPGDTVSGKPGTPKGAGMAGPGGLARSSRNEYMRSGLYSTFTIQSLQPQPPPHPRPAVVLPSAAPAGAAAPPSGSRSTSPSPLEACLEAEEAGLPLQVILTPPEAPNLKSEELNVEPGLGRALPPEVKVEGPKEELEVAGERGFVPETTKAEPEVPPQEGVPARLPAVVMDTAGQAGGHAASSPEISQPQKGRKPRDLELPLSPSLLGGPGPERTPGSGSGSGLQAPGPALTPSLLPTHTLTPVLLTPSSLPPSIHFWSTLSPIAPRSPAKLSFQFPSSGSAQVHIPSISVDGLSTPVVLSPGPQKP
In short: as §1

GABPA = target: T3, GABPA (Homo sapiens, UniProt Q06546 1-454); details: protein: recombinant; tags: N-terminal GST; dsDNA, one strand shown
T3 sequence: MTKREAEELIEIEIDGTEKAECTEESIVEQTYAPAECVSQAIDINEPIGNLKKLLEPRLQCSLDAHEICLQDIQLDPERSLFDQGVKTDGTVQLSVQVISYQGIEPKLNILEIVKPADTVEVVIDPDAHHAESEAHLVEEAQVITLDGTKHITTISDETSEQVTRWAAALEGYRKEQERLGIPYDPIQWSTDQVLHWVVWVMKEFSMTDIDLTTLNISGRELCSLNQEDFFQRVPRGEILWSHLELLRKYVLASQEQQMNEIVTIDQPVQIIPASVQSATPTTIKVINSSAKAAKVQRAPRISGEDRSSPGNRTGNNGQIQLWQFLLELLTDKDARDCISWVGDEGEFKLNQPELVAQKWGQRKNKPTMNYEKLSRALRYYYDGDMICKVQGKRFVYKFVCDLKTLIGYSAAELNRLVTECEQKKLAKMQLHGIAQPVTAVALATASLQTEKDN
In short: as §1

ERG = target: T4, ERG (Homo sapiens, UniProt P11308 1-479); details: protein: recombinant; tags: N-terminal GST; dsDNA, one strand shown
T4 sequence: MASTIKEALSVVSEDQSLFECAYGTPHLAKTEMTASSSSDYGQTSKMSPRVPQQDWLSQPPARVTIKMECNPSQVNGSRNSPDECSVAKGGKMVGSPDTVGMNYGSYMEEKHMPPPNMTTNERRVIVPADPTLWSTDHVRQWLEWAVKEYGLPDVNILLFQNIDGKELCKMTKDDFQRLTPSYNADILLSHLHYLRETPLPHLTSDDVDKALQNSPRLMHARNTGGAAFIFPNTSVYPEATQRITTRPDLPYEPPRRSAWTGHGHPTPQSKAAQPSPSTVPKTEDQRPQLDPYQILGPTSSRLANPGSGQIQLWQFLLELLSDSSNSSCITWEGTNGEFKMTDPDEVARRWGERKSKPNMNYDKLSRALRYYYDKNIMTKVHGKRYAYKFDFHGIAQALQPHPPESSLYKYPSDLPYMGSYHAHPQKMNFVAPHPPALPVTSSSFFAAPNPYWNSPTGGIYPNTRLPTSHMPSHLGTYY
In short: as §1

ELF1 = ELF1 (Homo sapiens, UniProt P32519 1-619); details: protein: recombinant; tags: N-terminal GST; dsDNA, one strand shown
Sequence of ELF1 (P32519 whole entry): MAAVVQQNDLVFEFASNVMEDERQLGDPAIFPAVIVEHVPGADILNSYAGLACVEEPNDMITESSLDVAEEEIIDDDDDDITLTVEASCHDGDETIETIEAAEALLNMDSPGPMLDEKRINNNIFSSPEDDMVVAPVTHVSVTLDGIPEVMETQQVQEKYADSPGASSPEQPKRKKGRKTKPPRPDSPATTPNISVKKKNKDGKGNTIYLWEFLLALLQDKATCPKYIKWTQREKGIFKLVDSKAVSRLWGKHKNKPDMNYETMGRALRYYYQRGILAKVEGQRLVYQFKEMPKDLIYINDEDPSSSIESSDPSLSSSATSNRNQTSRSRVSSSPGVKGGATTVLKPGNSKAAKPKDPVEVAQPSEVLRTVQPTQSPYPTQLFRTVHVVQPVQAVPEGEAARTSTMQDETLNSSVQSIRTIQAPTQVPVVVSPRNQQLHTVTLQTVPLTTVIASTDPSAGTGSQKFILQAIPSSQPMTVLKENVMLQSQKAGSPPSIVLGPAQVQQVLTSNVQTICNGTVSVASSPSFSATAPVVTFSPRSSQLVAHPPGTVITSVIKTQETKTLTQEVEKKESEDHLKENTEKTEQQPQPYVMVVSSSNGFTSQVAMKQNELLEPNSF
In short: as §1

EHF = target: T5, EHF (Homo sapiens, UniProt Q9NZC4 1-300); details: protein: recombinant; tags: N-terminal GST; dsDNA, one strand shown
T5 sequence: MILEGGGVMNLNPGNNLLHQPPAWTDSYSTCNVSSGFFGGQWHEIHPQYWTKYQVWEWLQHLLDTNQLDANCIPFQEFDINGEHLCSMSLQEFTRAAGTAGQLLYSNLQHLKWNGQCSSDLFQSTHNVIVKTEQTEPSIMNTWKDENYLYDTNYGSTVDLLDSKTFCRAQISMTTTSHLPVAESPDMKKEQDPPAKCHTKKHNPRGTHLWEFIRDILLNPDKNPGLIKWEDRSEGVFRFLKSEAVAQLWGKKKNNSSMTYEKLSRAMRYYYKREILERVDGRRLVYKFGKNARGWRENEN
In short: as §1

SPI1 = SPI1 (Homo sapiens, UniProt P17947 1-270); details: protein: recombinant; tags: N-terminal GST; dsDNA, one strand shown
In short: as §1

SPIB = SPIB (Homo sapiens, UniProt Q01892 1-262); details: protein: recombinant; tags: N-terminal GST; dsDNA, one strand shown
Sequence of SPIB (Q01892 whole entry): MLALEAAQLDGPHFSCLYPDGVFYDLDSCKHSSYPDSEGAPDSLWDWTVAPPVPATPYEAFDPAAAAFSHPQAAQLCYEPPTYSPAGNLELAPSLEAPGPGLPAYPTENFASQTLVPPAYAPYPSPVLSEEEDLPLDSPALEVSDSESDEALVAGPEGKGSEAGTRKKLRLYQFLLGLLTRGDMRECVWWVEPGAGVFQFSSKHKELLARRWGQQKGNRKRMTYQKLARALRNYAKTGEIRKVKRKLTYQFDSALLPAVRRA
In short: as §1

ELK3 = target: T6, ELK3 (Homo sapiens, UniProt P41970 1-407); details: protein: recombinant; tags: N-terminal GST; dsDNA, one strand shown
T6 sequence: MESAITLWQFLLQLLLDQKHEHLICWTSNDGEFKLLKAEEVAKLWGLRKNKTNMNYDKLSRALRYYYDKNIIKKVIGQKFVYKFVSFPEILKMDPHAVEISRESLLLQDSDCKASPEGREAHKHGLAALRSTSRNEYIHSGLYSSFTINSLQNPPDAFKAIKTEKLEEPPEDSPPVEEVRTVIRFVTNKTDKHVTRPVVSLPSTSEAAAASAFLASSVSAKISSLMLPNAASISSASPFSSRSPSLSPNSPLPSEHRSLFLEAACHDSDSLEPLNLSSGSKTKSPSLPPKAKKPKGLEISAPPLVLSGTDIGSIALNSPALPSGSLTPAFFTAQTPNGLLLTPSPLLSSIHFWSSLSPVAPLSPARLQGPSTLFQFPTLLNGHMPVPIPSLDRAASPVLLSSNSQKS
In short: as §1

FEV = target: T7, FEV (Homo sapiens, UniProt Q99581 1-238); details: protein: recombinant; tags: N-terminal GST; dsDNA, one strand shown
T7 sequence: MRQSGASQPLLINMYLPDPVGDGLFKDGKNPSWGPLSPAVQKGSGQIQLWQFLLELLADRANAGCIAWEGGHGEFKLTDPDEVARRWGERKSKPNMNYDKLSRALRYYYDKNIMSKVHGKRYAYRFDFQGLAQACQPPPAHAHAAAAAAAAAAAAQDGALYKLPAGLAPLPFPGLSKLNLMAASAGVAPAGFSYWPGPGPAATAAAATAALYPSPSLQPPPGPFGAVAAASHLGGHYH
In short: as §1

ETV5 = ETV5 (Homo sapiens, UniProt P41161 1-510); details: protein: recombinant; tags: N-terminal GST; dsDNA, one strand shown
Sequence of ETV5 (P41161 whole entry): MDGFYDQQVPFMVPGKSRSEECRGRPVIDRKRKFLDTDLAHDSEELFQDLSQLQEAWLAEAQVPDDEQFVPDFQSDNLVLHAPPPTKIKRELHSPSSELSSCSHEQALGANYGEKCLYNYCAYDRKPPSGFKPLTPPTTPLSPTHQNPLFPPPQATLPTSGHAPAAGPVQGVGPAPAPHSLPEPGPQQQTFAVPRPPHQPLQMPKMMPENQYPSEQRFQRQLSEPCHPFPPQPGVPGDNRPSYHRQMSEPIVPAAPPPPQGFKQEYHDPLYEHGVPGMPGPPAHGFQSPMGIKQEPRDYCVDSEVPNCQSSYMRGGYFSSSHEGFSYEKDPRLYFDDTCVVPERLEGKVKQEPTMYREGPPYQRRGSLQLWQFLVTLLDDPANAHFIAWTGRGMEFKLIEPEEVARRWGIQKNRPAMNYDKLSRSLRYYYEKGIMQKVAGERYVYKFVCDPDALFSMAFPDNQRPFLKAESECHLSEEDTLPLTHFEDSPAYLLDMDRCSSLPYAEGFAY
In short: as §1

HSF1 = HSF1 (Homo sapiens, UniProt Q00613 1-529); details: protein: recombinant; tags: N-terminal GST; chain copies: 3; dsDNA, one strand shown
Sequence of HSF1 (Q00613 whole entry): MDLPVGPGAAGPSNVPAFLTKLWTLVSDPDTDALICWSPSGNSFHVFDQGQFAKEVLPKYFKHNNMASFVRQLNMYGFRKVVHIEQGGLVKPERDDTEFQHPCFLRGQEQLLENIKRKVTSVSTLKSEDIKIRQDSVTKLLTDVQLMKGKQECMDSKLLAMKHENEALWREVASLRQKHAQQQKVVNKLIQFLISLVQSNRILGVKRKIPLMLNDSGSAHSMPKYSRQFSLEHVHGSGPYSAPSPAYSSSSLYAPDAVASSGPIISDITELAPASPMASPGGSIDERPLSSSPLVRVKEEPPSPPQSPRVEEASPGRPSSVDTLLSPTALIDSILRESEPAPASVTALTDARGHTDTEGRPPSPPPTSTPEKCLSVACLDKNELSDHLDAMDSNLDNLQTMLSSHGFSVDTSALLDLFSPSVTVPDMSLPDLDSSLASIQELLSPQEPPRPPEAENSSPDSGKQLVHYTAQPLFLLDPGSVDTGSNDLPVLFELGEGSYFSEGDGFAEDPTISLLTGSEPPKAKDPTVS
In short: as §1

SPIC = target: T8, SPIC (Homo sapiens, UniProt Q8N5J4 1-248); details: protein: recombinant; tags: N-terminal GST; dsDNA, one strand shown
T8 sequence: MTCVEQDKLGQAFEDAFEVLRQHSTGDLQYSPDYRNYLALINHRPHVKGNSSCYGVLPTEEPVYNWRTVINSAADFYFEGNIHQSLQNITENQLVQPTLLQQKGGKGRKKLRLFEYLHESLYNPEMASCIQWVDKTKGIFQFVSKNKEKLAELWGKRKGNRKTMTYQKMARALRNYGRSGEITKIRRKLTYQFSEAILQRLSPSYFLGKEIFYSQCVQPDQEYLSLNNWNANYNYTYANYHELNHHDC
In short: as §1

ELF4 = ELF4 (Homo sapiens, UniProt Q99607 1-663); details: protein: recombinant; tags: N-terminal GST; dsDNA, one strand shown
Sequence of ELF4 (Q99607 whole entry): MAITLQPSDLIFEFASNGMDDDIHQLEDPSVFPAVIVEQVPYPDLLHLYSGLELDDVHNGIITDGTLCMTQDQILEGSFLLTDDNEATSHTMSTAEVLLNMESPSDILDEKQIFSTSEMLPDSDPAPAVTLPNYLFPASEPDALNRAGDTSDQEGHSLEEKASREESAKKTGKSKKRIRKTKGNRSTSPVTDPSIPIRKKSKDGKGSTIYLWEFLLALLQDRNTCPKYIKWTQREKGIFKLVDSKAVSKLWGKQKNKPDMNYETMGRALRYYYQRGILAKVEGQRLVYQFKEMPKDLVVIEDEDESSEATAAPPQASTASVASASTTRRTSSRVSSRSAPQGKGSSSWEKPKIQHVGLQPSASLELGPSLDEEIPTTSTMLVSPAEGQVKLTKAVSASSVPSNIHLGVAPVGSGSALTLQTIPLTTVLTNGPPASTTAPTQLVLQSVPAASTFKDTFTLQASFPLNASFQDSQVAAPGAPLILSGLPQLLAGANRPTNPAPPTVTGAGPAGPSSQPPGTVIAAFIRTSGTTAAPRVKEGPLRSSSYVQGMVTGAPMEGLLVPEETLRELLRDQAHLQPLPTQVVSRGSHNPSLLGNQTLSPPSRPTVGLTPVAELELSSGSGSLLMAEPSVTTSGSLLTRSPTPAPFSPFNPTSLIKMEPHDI
In short: as §1

ELK4 = target: T9, ELK4 (Homo sapiens, UniProt P28324-2 1-405); details: protein: recombinant; tags: N-terminal GST; dsDNA, one strand shown
T9 sequence: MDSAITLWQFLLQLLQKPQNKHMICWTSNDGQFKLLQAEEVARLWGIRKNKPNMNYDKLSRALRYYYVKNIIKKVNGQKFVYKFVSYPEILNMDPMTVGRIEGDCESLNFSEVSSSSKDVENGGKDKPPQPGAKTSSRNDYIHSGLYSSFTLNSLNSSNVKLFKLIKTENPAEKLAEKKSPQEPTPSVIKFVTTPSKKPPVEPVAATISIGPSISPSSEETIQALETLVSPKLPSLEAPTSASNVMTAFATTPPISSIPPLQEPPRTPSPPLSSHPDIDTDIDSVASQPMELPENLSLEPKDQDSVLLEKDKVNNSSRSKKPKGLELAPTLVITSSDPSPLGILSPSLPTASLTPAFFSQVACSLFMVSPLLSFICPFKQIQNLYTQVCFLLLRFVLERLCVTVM
In short: as §1

ELF3 = target: T10, ELF3 (Homo sapiens, UniProt P78545 1-371); details: protein: recombinant; tags: N-terminal GST; dsDNA, one strand shown
T10 sequence: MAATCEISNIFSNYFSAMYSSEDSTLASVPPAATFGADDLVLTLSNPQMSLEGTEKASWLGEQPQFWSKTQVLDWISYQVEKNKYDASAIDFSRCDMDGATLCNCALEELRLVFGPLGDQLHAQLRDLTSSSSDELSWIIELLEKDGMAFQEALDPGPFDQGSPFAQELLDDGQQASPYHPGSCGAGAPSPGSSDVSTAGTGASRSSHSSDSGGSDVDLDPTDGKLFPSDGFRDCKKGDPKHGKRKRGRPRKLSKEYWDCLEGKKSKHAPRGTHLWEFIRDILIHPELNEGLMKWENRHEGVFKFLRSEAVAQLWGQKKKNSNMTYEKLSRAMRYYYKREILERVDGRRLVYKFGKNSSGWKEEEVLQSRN
In short: as §1

CRX = CRX (Homo sapiens, UniProt O43186 1-299); details: protein: recombinant; tags: N-terminal GST; dsDNA, one strand shown
Sequence of CRX (O43186 whole entry): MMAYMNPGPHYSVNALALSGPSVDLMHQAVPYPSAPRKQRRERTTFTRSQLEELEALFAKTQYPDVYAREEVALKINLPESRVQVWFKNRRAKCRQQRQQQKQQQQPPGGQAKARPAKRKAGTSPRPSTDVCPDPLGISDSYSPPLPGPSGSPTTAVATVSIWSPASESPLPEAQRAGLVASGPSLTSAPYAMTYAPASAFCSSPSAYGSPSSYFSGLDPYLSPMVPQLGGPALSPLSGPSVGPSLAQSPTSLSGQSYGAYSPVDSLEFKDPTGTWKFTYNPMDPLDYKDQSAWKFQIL
In short: as §1

ETV1 = ETV1 (Homo sapiens, UniProt P50549 1-477); details: protein: recombinant; tags: N-terminal GST; dsDNA, one strand shown
Sequence of ETV1 (P50549 whole entry): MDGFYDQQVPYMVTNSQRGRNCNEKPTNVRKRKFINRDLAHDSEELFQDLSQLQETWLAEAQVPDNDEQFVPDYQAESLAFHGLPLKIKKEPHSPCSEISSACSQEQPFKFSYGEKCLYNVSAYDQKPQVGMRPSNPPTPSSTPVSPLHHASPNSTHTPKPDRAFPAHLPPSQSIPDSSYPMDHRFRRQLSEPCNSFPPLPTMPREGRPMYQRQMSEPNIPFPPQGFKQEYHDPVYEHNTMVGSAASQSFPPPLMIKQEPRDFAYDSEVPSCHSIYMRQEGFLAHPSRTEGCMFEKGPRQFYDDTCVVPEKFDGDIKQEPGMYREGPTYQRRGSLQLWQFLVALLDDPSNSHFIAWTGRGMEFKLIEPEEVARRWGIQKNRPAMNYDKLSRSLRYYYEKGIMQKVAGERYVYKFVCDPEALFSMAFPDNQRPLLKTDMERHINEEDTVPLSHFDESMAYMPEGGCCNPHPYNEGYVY
In short: as §1

CTATCG
binding signal (FLI1): 1.13 fold enrichment (6-mer frequency, TF over GST control) | binding signal (ELK1): 1.14 fold enrichment (6-mer frequency, TF over GST control) | binding signal (GABPA): 1.05 fold enrichment (6-mer frequency, TF over GST control) | binding signal (ERG): 1.09 fold enrichment (6-mer frequency, TF over GST control) | binding signal (ELF1): 1.11 fold enrichment (6-mer frequency, TF over GST control) | binding signal (EHF): 1.07 fold enrichment (6-mer frequency, TF over GST control) | binding signal (SPI1): 1.13 fold enrichment (6-mer frequency, TF over GST control) | binding signal (SPIB): 1.11 fold enrichment (6-mer frequency, TF over GST control) | binding signal (ELK3): 1.08 fold enrichment (6-mer frequency, TF over GST control) | binding signal (FEV): 1.01 fold enrichment (6-mer frequency, TF over GST control) | binding signal (ETV5): 1.06 fold enrichment (6-mer frequency, TF over GST control) | binding signal (HSF1): 1.17 fold enrichment (6-mer frequency, TF over GST control) | binding signal (SPIC): 1.04 fold enrichment (6-mer frequency, TF over GST control) | binding signal (ELF4): 1.15 fold enrichment (6-mer frequency, TF over GST control) | binding signal (ELK4): 1.09 fold enrichment (6-mer frequency, TF over GST control) | binding signal (ELF3): 1.22 fold enrichment (6-mer frequency, TF over GST control) | binding signal (CRX): 1.08 fold enrichment (6-mer frequency, TF over GST control) | binding signal (ETV1): 1.13 fold enrichment (6-mer frequency, TF over GST control)
